Source: PubChem BioAssay
Cruzain Triton: cruzain (T. cruzi) inhibition with detergent. purified cruzain, Z-FR-AMC fluorescence, 0.01% Triton. Potency, µM, inactives show max response, negative = inhibition, hits mostly inhibitors. 0.43% of 200,000 active. AID 1478;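 note: plate controls were neutral wells for no effect and buffer without enzyme for full effect; nearly all actives have a fitted effect of over 40% in size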
Target sequence (P25779 123-467 limits assumed): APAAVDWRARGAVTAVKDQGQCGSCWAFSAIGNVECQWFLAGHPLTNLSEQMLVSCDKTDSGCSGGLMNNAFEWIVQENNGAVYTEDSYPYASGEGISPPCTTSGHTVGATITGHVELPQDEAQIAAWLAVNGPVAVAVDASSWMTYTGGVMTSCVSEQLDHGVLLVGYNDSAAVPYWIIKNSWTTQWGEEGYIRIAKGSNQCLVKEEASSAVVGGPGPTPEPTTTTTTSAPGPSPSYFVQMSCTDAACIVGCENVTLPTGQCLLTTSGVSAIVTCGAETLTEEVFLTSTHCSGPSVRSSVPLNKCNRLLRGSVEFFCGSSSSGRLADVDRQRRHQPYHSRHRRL
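Sodium acetate buffer (100 mM, pH 5.5) containing 5 mM DTT and 0.01% Triton X-100 hosted 1.5 nM cruzain and test compound for 15 min at room temperature. Cleavage of 2 uM Z-FR-AMC was then tracked by fluorescence.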
Cruzain inh noDet: inhibitors of Trypanosoma cruzi cruzain without detergent; purified cruzain, Z-FR-AMC fluorescence, no detergent; 2.3% of 200,000 active; Potency, µM, for the others: max response, negative = inhibition, actives largely listed as inhibitors; AID 1476;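 note: plate controls were enzyme without inhibitor for no effect and buffer without enzyme for full effect; nearly all actives have a fitted effect of over 40% in size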
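Purified cruzain at 1.5 nM, pre-incubated 15 min with compound at room temperature in 100 mM sodium acetate pH 5.5, 5 mM DTT, 0.00005% Triton X-100. Reaction started with 2 uM Z-FR-AMC; AMC fluorescence increase over 60 s gives rate.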
* hit, by the source's call; ? = inconclusive. In the library only some 2.6% were active in any assay of this set; here they are far more common. Calls come from the whole dose curve; as a rule, active = well fitted curve in the direction sought with a large enough effect; inconclusive = small, poorly fitted or top-dose-only effect, or another doubt; inactive = no such curve, though single readings can be large; an effect the other way counts as inactive or inconclusive. Potency is the fitted concentration of half-maximal effect.

SMILES | Cruzain Triton | Cruzain inh noDet
CCc1c(C)c2ccc(O)c(CN3CCN(c4ccccc4)CC3)c2oc1=O | -6% | -14%
CC(C)CNC(=O)c1c(-c2ccccc2)c(-c2ccccc2)nn(C)c1=O | 0% | 1%
CCC(C)c1ccc(OCC(=O)O)cc1 (stereo not given) | 3% | -2%
CC(C)c1ccc(CN(Cc2ccco2)c2cnc(S(C)(=O)=O)nc2C(=O)Nc2ccccc2)cc1 | -4% | ?
Cc1cccc(C2NC(=O)c3c(sc4c3CCN(C)C4)N2)c1O (stereo not given) | -15% | -4%
CCN(CC)S(=O)(=O)c1ccc2c(c1)N(CC(=O)Nc1ccc(C)cc1C)C(=O)C1CCCN21 (stereo not given) | -4% | ?
NC(=O)c1c(N)sc2c1CCCCC2 | -21% | 25µM*
Cc1ccc(NCC(=O)N/N=C\C(Br)=C\c2ccccc2)cc1 | 2% | 13µM*
O=C(Nc1ccc(N=Nc2ccccc2)cc1)c1ccccc1Cl | -5% | -1%
O=C(Nc1nc(-c2ccccc2)cs1)C1CCCCN1S(=O)(=O)c1ccc(Cl)cc1 (stereo not given) | -3% | ?
COc1ccc(NC(=O)Cc2ccc(NC(=O)N3CCCCc4ccccc43)cc2)c(OC)c1 | -5% | -13%
COC(=O)c1ccc(NC(=O)CC2C(=O)N(c3cccc(OC)c3)C(=O)N2Cc2ccco2)cc1 (stereo not given) | -5% | -11%
Cc1nn2c(=O)cc(COc3ccc(/C=C(\C#N)C(=O)Nc4ccccc4)cc3Cl)nc2s1 | 1% | -3%
Cc1cccc(C(=O)N=c2c(C#N)cc3c(=O)n4cccc(C)c4nc3n2Cc2ccco2)c1 | 8.9µM* | 16µM*
CCCOc1ccc(CNC(=O)c2cc3oc4ccccc4c3n2C)cc1 | -10% | 0%
Cc1ccc2c(CN3CCN(C(=O)c4ccc(F)cc4)CC3)cc(=O)oc2c1 | -4% | 1%
O=C(Nc1cc(-c2nc3ccccc3s2)ccc1Cl)c1cc2ccccc2o1 | 0% | 2%
CCOc1ccccc1NC(=O)c1ccccc1-c1nc(-c2ccccc2)no1 | -1% | 4%
Cc1cccc(N=Nc2c(N)n[nH]c2-c2ccc(Cl)cc2)c1 | -6% | 25µM*
N[C@@H](CO)C(=O)O | -1% | -1%
O=C(Nc1nnc(CC2=CCCCC2)s1)c1cccs1 | -2% | -9%
COc1ccccc1NC(=O)CN1C(=O)C2(SCC(=O)N2c2ccc(F)c(F)c2)c2ccccc21 (stereo not given) | -5% | 16µM*
CC(C)(C)NC(=O)NC(=O)COC(=O)CNC(=O)c1cccc(F)c1 | 22µM* | ?
Cc1cc(C)c(NC(=O)C(C)Sc2nc3ccc(N4C(=O)c5ccccc5C4=O)cc3s2)c(C)c1 (stereo not given) | 0% | 6.3µM*
COc1cccc(OC)c1C(=O)Nc1nc2c(s1)CCc1ccccc1-2 | 0% | 7%
SMILES | Cruzain Triton | Cruzain inh noDet
CCOc1cc(/C=N/NC(=O)CNc2ccc(C)cc2)ccc1OC(=O)c1ccccc1 | -3% | 10µM*
Cc1cccc(NC(=S)NNC(=O)COc2ccc(Cl)cc2Cl)c1 | 0% | ?
Cc1ccc2c(c1)c1nnc(SCC(=O)N3CCN(c4ccc(F)cc4)CC3)nc1n2CC(=O)O | 28µM* | 7%
COc1ccc(OC)c(NC(=O)CC2SC(=Nc3ccc(F)cc3)N(CCC3=CCCCC3)C2=O)c1 (stereo not given) | -7% | 20µM*
Cc1c(Cl)cccc1Nc1sc(C(=O)c2ccccc2)c(N)c1S(=O)(=O)c1ccccc1 | -5% | ?
Cc1cccc(C(=O)Nc2nnc(SCC(=O)Nc3ccc4c(c3)oc3ccccc34)s2)c1 | -3% | 20µM*
CCCCc1nn2c(=O)cc(COC(=O)c3ccc(NC(=O)c4cccc(OC)c4)cc3)nc2s1 | 8% | -2%
Cc1ccc(C)c(NC(=O)CSc2ncc3c(n2)-c2cc(Cl)ccc2N(Cc2ccccc2F)S3(=O)=O)c1 | 1% | -13%
O=C(Cc1csc2nc(-c3ccc(F)cc3)cn12)NCc1ccccc1 | -2% | -11%
Cc1ccccc1CNC(=O)C(=O)NCC(c1ccco1)S(=O)(=O)c1ccc(F)cc1 (stereo not given) | -4% | -10%
CCOC(=O)c1sc(N2C(=O)c3oc4ccc(C)cc4c(=O)c3C2c2ccccc2F)nc1C (stereo not given) | -1% | 6%
COc1ccc(COc2ccsc2C(=O)Nc2ccc(Cl)cc2)cc1 | 6% | -9%
Cc1cc(C)cc(NC(=O)/C(C#N)=C/c2cn(CC(=O)NCc3ccco3)c3ccccc23)c1 | -2% | 16µM*
Cc1ccccc1OCC(=O)Nc1sc(C(=O)Nc2cccc(C)c2C)c(C)c1C#N | 5% | 7.9µM*
CC(C)Oc1cccc(-n2c(CCc3c[nH]c4ccc(Br)cc34)nc3ccccc3c2=O)c1 | 5% | 32µM*
COc1ccc(OCC(=O)Nc2ccc(O)c(-c3nc4ccccc4s3)c2)cc1 | -2% | 3%
COC(=O)c1ccc(-n2c(C)cc(C(=O)COC(=O)CC3Sc4ccccc4NC3=O)c2C)cc1 (stereo not given) | -4% | 25µM*
COc1ccc(OC)c(-c2csc(NC(=O)CSc3ccccc3)n2)c1 | -6% | 4%
Clc1ccc(N/N=C/c2cccnc2)cc1 | -10% | 10%
Cc1ccccc1C(=O)NC1(C(F)(F)F)N=C(c2ccccc2)N(Cc2ccccc2)C1=O (stereo not given) | -6% | -3%
O=C(CCc1ccccc1)NC1CC(=O)N(c2cccc(F)c2)C1 (stereo not given) | 0% | 5%
O=C(Nc1ccccc1N1CCN(c2ccc(F)cc2)CC1)c1ccccc1 | 1% | ?
COC(=O)[C@@H](NC(=O)O[C@@H]1C(=O)c2cc(OC)ccc2O[C@H]1c1ccc(OC)c(Br)c1)C(C)C | -3% | -4%
COc1cccc(Nc2ncc3nc(C)c(=O)n(Cc4cccs4)c3n2)c1 | -2% | 1%
Cc1cccc(-n2ncc3c(Nc4ccc(C)c(Cl)c4)ncnc32)c1 | 3% | 14%
SMILES | Cruzain Triton | Cruzain inh noDet
Cc1ccc(N=Nc2c(O)c(S(=O)(=O)O)cc3cc(S(=O)(=O)O)ccc23)c(C)c1 | -2% | -9%
COc1cccc(/C=N/NC(N)=S)c1OS(=O)(=O)c1ccccc1 | 14µM* | 5µM*
COc1ccc(OC)c(NC(=O)c2nc(SCc3ccccc3F)ncc2Cl)c1 | 3% | 15%
CCOC(=O)c1ccc(NC(=O)Nc2c[nH]c(=O)[nH]c2=O)cc1 | 2% | 8%
CCNC(=O)c1cnc2c(-c3ccccc3)c(C)nn2c1C | 1% | 10%
CN(C)CCCc1c2ccccc2nc2ccc(Cl)cc12 | -2% | 3%
Cc1ccc(-n2nc3ccc(NC(=O)c4ccc5c(c4)OCO5)cc3n2)cc1 | -1% | -6%
Cc1ccc(N(CC(=O)N/N=C/c2ccc(OC3CSC3)cc2)S(=O)(=O)c2ccccc2)c(C)c1 | -5% | 16µM*
Cc1ccccc1C(=O)Nc1ccc(C(=O)NNC(=O)CCCOc2ccc(Cl)cc2Cl)cc1 | 3% | 10µM*
CC1CCN(S(=O)(=O)c2ccc3c(c2)N(CC(=O)NCCN(C)C)C(=O)CS3)CC1 | 0% | 1%
O=C(Nc1ccccc1C(=O)OCc1cc(=O)n2ccsc2n1)c1ccc(Cl)cc1 | 2% | -1%
O=C(Nc1c(C(=O)Nc2cccc(F)c2)oc2ccccc12)c1cc2ccccc2o1 | -3% | 16µM*
O=C(/C=C/c1cccs1)c1ccc(NC(=O)c2cccc(Br)c2)cc1 | 1% | 16µM*
Cc1ccc(C(NC(=O)/C=C\c2ccc3c(c2)OCO3)C(=O)Nc2ccc3c(c2)OCO3)cc1 (stereo not given) | -3% | 32µM*
Cc1ccc(C(C)(C)C)c(OCC(=O)NCCc2nc3ccccc3[nH]2)c1 | -2% | 7%
